# Assay results published in PubChem BioAssay (NCATS).
# Active and inactive are the calls of the source.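 Rule for the calls: active = calcium activation more than 3 SD above the typical response in the agonist read; inactive = the rest.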
# Biological target: Thyrotropin-releasing hormone receptor (Homo sapiens) (UniProt P34981)
# Assay: qHTS for Small Molecule Agonists and Allosteric Enhancers of Human TRH Receptor: Validation Screen for Agonists (AID 493127);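 note: intracellular calcium rise by fluo-8 fluorescence before TRH EC20 addition; 0% is about no effect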
# Details: TRH receptor agonist cell assay; at 2 µM; stronger effect = higher value
# From the text: NIH Chemical Genomics Center [NCGC]
# NIH Molecular Libraries Probe Centers Network [MLPCN]
# Assay Submitter (PI): Marvin Gershengorn
# This project aims to identify small drug-like molecules that activate (agonists) the thyrotropin releasing hormone (TRH) receptor (TRHR) or enhance its TRH-stimulated activity (allosteric enhancers). TRHR, a drug-accessible cell surface receptor expressed in specific brain regions, and its ligand TRH have been implicated in several central nervous system disorders, including depression and anxiety. Small molecule TRHR agonists or allosteric enhancers that are metabolically stable and able to cross the blood-brain barrier might serve as probes to elucidate the roles of brain TRH receptors in animal models, and might be valuable as lead compounds for the development of drugs to treat patients with central nervous system disorders.
# Upon TRHR-Gq activation in TRHR cells, intracellular calcium is released from stores in the endoplasmic reticulum. […] This validation screen measures compound-induced activation of calcium release.
# For the HTS assay freshly prepared cells are plated at a density of 2000/well in 3 ul of complete DMEM medium containing 10% serum in 1536-well plates and cultured over night at 37 C in a humidified incubator with 5% CO2. The next day, 2 ul of a no wash calcium dye (ABD Bioquest) was added to the cells and plates were incubated at room temperature for 1 hour. For the assay, assay plates were loaded into the FDSS kinetic plate reader. A 10 cycle (1 second/cycle) baseline measurement is taken and then the FDSS online 1536 pintool delivers 23 nl of compound library (as well as TRH controls) to the plate. The plate is measured for kinetically at 1 cycle/sec for 180 seconds and is considered to be the agonist portion of the assay (eg, compounds which activate a positive calcium response during this portion are flagged as potential agonists). Following the 180 second read, 1 ul of either an EC20 (positive modulation assay) is delivered by an onboard pipette head. Measurements are taken kinetically for an additional 180 seconds.
# TRHR FDSS Screening Protocol
# 1. Reagent, 3 uL 2000 cells/well 1536 TC treated Black plate in media containing 10% FCS
# 2. Time, 18 hours, 33.5C 5% CO2 (cells grown at 37C)
# 3. Reagent, 2 uL ABD fluo-8 Ca dye
# 4. Time, 30 min-1.5hrs hours, Room temp (6 plates/batch)
# 5. Detector, EX 480/EM 530C, FDSS 10 cycles baseline (1sec/cycle)
# 6. Compound, 23 nL of stock solution from library
# 7. Detector, EX 480/EM 530C, FDSS 230 cycles (1sec/cycle) Agonist mode
# 8. Compound, 1 ul EC20 of TRH made up in HEPES HBSS, 10 nM final
# 9. Detector, EX 480/EM 530C, FDSS 100 cycles (1sec/cycle) Potentiator mode
# Sequence of Thyrotropin-releasing hormone receptor (Homo sapiens) (P34981 whole entry, looked up): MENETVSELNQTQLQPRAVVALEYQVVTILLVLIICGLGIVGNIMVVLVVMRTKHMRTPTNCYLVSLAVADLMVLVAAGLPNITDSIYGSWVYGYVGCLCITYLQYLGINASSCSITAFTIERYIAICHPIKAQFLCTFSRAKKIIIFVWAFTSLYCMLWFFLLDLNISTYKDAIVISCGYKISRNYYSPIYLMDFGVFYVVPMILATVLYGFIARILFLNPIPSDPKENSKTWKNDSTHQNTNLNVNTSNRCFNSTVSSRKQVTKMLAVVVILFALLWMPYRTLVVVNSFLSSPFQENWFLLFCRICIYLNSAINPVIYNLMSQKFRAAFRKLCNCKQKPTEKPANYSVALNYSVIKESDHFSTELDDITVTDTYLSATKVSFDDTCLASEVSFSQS
row,Compound,activation
1,O=P(O)(O)C(Cl)(Cl)P(=O)(O)O,-0.25% (inactive)
2,NC(N)=Nc1ccc2[nH]c3c(c2c1)C[C@@]1(O)[C@H]2Cc4ccc(O)c5c4[C@@]1(CCN2CC1CC1)[C@H]3O5,0.188% (inactive)
3,C[N+]1(C)CCOC(O)(c2ccc(-c3ccc(C4(O)C[N+](C)(C)CCO4)cc3)cc2)C1 (stereo not given),1.19% (inactive)
4,O=S1(=O)N(CCN2CC=C(c3c[nH]c4cc(F)ccc34)CC2)c2cccc3c2N1CCC3,52.8% (active)
5,CN1CCC(c2c[nH]c3ccc(O)cc23)CC1,1% (inactive)
6,O=[N+]([O-])c1ccc2nc(N3CCNCC3)ccc2c1,1.44% (inactive)
7,NCCc1ccc(S(=O)(=O)F)cc1,1.25% (inactive)
8,CC(=O)NBr,-0.0625% (inactive)
9,NC(CCCCCP(=O)(O)O)C(=O)O (stereo not given),0.312% (inactive)
10,CC1(C(=O)O)C2CCC(O2)C1(C)C(=O)O (stereo not given),0.438% (inactive)
11,CCn1cnc2c(Nc3cccc(Cl)c3)nc(N[C@@H]3CCCC[C@@H]3N)nc21,3.88% (inactive)
12,C[N+]1(C)CCC(OC(=O)C(c2ccccc2)c2ccccc2)CC1,0.125% (inactive)
13,CCCN1CC[C@@H]2c3cc(O)ccc3CC[C@@H]21,-5.31% (inactive)
14,CC(Cc1ccc(OCC(=O)O)cc1)NCC(O)c1cccc(Cl)c1 (stereo not given),0.5% (inactive)
15,CCCN(CCC)C1CCc2cccc(O)c2C1 (stereo not given),1.12% (inactive)
16,Oc1ccc2c3c1O[C@H]1c4oc5ccccc5c4C[C@@]4(O)C(C2)N(CC2CC2)CCC314 (stereo not given in full),1.94% (inactive)
17,NNC(=O)c1ccc(O)cc1,0.375% (inactive)
18,CCCN(CCC)[C@H]1CCc2c(F)ccc(O)c2C1,-3.06% (inactive)
19,COc1ccc2c(c1)/C(=C/c1cnc[nH]1)C(=O)N2,0.562% (inactive)
20,CCCN(CCC)[C@@H]1CCc2cccc(O)c2C1,0.5% (inactive)

row,Compound,activation
1,O=C(O)c1cc[c]([Hg][Cl])cc1,1.5% (inactive)
2,OCc1cnc[nH]1,1% (inactive)
3,Cc1[nH]c2ccc(O)cc2c1CCN,0.812% (inactive)
4,COc1ccc2[nH]cc(CCN)c2c1,-2.62% (inactive)
5,CN1C2CCC1CC(OC(c1ccccc1)c1ccccc1N)C2 (stereo not given),1.44% (inactive)
6,CCOC(=O)c1ncn2c1[C@@H]1CCCN1C(=O)c1cc(OC)ccc1-2,-0.25% (inactive)
7,CNc1ccc2oc(C[C@H]3O[C@@]4(CC[C@H]3C)O[C@H]([C@H](C)C(=O)c3ccc[nH]3)[C@H](C)C[C@H]4C)nc2c1C(=O)O,0.125% (inactive)
8,O=c1c2ccccc2[se]n1-c1ccccc1,3.06% (inactive)
9,CC(C)(C)c1o[nH]c(=O)c1CC(N)C(=O)O (stereo not given),0.625% (inactive)
10,C[C@H](N)CN1CCc2ccc(Br)cc21,0.625% (inactive)
11,C[Se]C[C@H](N)C(=O)O,0.188% (inactive)
12,CN1CC[C@@]2(C)c3cc(O)ccc3N(C)C12 (stereo not given in full),-0.188% (inactive)
13,CN(N=O)c1ccc(O)c(O)c1,-0.438% (inactive)
14,O=C1CC[C@@]2(O)C3Cc4ccc(O)c5c4C2(CCN3CC2CC2)[C@H]1O5 (stereo not given in full),1.31% (inactive)
15,COc1ccc2c(c1OC)C(=O)OC2C1c2cc3c(cc2CCN1C)OCO3 (stereo not given),-4.69% (inactive)
16,Cc1c2ccncc2c(C)c2c1[nH]c1ccccc12,28.2% (inactive)
17,CCCN1CCCC2Cc3[nH]ncc3CC21 (stereo not given),-0.5% (inactive)
18,COc1ccc(CNC(=O)/C=C/c2ccc3[nH]cc(CCN(C)C)c3c2)cc1,-0.312% (inactive)
19,NCC(CP(=O)(O)O)c1ccc(Cl)cc1 (stereo not given),0.5% (inactive)
20,COc1ccc2c(c1)C13CCCCC1C(C2)N(C)CC3 (stereo not given),1.06% (inactive)
